Source: PubChem BioAssay (NCI)
The panel holds about 83,000 compounds, 20% with a hit somewhere; the sample as a whole holds those more often.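 Assay: single dose, 48 h. Readout: percent growth (0 = no net growth; negative = cell death). Active: <10.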 Values without a mark were called inactive. Calls of active or inactive are those of the source.

Tests used:
Assay in all cases: NCI-60 one-dose screen, 48 h (100 = growth as untreated, 0 = no growth, -100 = all killed)
Conditions in all cases: 10 µM unless noted
[1] = test system: NCI-H23 lung
[2] = test system: NCI-H226 lung
[3] = test system: HOP-62 NSCLC
[4] = test system: NCI-H460 lung
[5] = test system: NCI-H522 lung
[6] = test system: A549/ATCC NSCLC
[7] = test system: 786-0 renal
[8] = test system: COLO 205 colon
[9] = test system: DU-145 prostate
[10] = test system: K-562 leukemia
[11] = test system: MALME-3M melanoma
[12] = test system: MDA-MB-231 breast
[13] = test system: RXF 393 renal
[14] = test system: SF-268 CNS
[15] = test system: SF-295 CNS
[16] = test system: SF-539 CNS
[17] = test system: UACC-257 melanoma
[18] = test system: M14 melanoma
[19] = test system: HOP-92 NSCLC
[20] = test system: NCI-H322M lung

Compound: OCC1(CCCc2ccccc2)CCCN(c2nccc3ccccc23)C1 (stereo not given)
- growth [1]: 14.9%
- growth [2]: 37.7%
- growth [3]: 72.6%
- growth [4]: 34%
- growth [5]: 22.9%
- growth [6]: 39.7%
- growth [7]: 45.4%
- growth [8]: 10.4%
- growth [9]: 68.3%
- growth [10]: 18.6%
- growth [11]: 24.8%
- growth [12]: 52.1%
- growth [13]: 61.1%
- growth [14]: 61.8%
- growth [15]: 17%
- growth [16]: 43.1%
- growth [17]: 10.6%
- growth [18]: 8.76% (active)

Compound: CN1CCN(c2ccc3c(c2)nc(NNC(=O)c2cnccn2)c2cccn23)CC1
- growth [1]: 1.16% (active)
- growth [2]: -7.98% (active)
- growth [3]: -24.4% (active)
- growth [4]: 2.41% (active)
- growth [19]: -29.3% (active)
- growth [5]: -16.7% (active)
- growth [6]: 0.0581% (active)
- growth [7]: -95.5% (active)
- growth [8]: -64% (active)
- growth [9]: -9.7% (active)
- growth [11]: -24.5% (active)
- growth [12]: -35.1% (active)
- growth [13]: -65.1% (active)
- growth [14]: 10.6%
- growth [15]: -81.3% (active)
- growth [16]: -41.3% (active)
- growth [17]: -48.6% (active)
- growth [18]: -78.1% (active)

Compound: COc1ccc(C(=O)/C=C/c2ccccc2Cl)cc1S(N)(=O)=O
- growth [1]: 117%
- growth [2]: 106%
- growth [3]: 124%
- growth [4]: 103%
- growth [19]: 102%
- growth [5]: 102%
- growth [6]: 112%
- growth [7]: 104%
- growth [8]: 106%
- growth [9]: 117%
- growth [11]: 93.9%
- growth [12]: 91.9%
- growth [13]: 124%
- growth [14]: 92.1%
- growth [15]: 89.2%
- growth [16]: 97.5%
- growth [17]: 120%
- growth [18]: 109%

Compound: Cc1cc(N=C2NC(=O)CS2)n[nH]1
- growth [1]: 110%
- growth [2]: 132%
- growth [3]: 116%
- growth [4]: 113%
- growth [19]: 115%
- growth [5]: 103%
- growth [6]: 109%
- growth [7]: 103%
- growth [8]: 108%
- growth [9]: 119%
- growth [11]: 94.8%
- growth [12]: 104%
- growth [13]: 128%
- growth [14]: 95.8%
- growth [15]: 101%
- growth [16]: 97.6%
- growth [17]: 118%
- growth [18]: 96.5%

Compound: O=C1C(=Nc2ccc(F)c(Cl)c2)c2cccc3cccc1c23
- growth [1]: 90.9%
- growth [2]: 91.9%
- growth [3]: 81.2%
- growth [4]: 78%
- growth [19]: 96.9%
- growth [6]: 89.6%
- growth [7]: 91.8%
- growth [8]: 94%
- growth [9]: 80.3%
- growth [11]: 49.8%
- growth [12]: 59.6%
- growth [13]: 107%
- growth [14]: 68.6%
- growth [15]: 47.3%
- growth [16]: 26.8%
- growth [17]: 49%
- growth [18]: 63.2%

Compound: COc1ccc(C(=O)/C=C/c2cccc3ccccc23)cc1S(N)(=O)=O
- growth [1]: -20.5% (active)
- growth [2]: 32.7%
- growth [3]: 18.2%
- growth [4]: 2.2% (active)
- growth [19]: 73%
- growth [6]: 7.01% (active)
- growth [7]: -29.8% (active)
- growth [8]: -78.6% (active)
- growth [9]: 13.2%
- growth [11]: 30.1%
- growth [12]: 21.8%
- growth [13]: -59.4% (active)
- growth [14]: 14.4%
- growth [15]: -61.7% (active)
- growth [16]: -83.4% (active)
- growth [17]: -42.6% (active)
- growth [18]: -74% (active)

Compound: C=C1CC[C@@H]2[C@]3(C)COC(c4cn[nH]c4-c4ccc(F)cc4)O[C@@H]3CC[C@@]2(C)[C@@H]1C/C=C1/C(=O)OCC1O (stereo not given in full)
- growth [1]: -67.3% (active)
- growth [2]: -83.5% (active)
- growth [20]: 44%
- growth [3]: -10.7% (active)
- growth [4]: -63.5% (active)
- growth [6]: -14.2% (active)
- growth [7]: -89.2% (active)
- growth [8]: -39.4% (active)
- growth [9]: -23% (active)
- growth [10]: -24.2% (active)
- growth [11]: -44.7% (active)
- growth [12]: -40.5% (active)
- growth [13]: -86% (active)
- growth [14]: 16.9%
- growth [15]: -26.8% (active)
- growth [16]: -83.2% (active)
- growth [17]: -44.6% (active)
- growth [18]: -63.4% (active)

Compound: COc1cccc(/C=C/c2nc3ccccc3c(=O)n2CC(=O)Nc2ccc(Cl)cc2)c1
- growth [1]: 82.7%
- growth [2]: 54.9%
- growth [3]: 71.4%
- growth [4]: 47.4%
- growth [5]: 97.2%
- growth [6]: 28.5%
- growth [7]: 9.62% (active)
- growth [8]: 86.4%
- growth [9]: 68.9%
- growth [10]: 84.6%
- growth [11]: 67.3%
- growth [12]: 27.9%
- growth [13]: 83.5%
- growth [14]: 82.3%
- growth [15]: 61.2%
- growth [16]: 52.7%
- growth [17]: 92.3%
- growth [18]: 76.3%

Compound: COc1ccc2cc([C@H](C)C(=O)N/N=C/c3ccc(Br)cc3)ccc2c1
- growth [1]: 101%
- growth [2]: 103%
- growth [3]: 90.1%
- growth [4]: 100%
- growth [19]: 103%
- growth [5]: 92%
- growth [6]: 100%
- growth [7]: 95.4%
- growth [8]: 108%
- growth [9]: 108%
- growth [10]: 100%
- growth [11]: 95.3%
- growth [13]: 100%
- growth [14]: 99.5%
- growth [15]: 98.8%
- growth [16]: 102%
- growth [17]: 110%
- growth [18]: 102%
